# L3MBTL1 block = qHTS Assay for the Inhibitors of L3MBTL1; AlphaScreen L3MBTL1–H3K9me1 peptide binding; 230,000 tested, 0.66% active; Lethal(3)malignant brain tumor-like protein 1 (Homo sapiens), Q9Y468; Potency, µM (highest dose often 57.1 µM), for inactives: at the top dose activity, negative = inhibition, actives largely listed as inhibitors; note: % is set by controls: 0 for no effect and ±100 for the full control effect; nearly all actives have a fitted effect of over 60% in size
#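 L3MBTL1 (50 nM) pre-complexed 30 min with biotinylated H3(1-15)K9me1 peptide (75 nM), then compounds added for 30 min at room temperature; AlphaScreen streptavidin donor/nickel chelate acceptor beads (10 ug/mL final) read after 30 min dark incubation.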
# POLK inh = qHTS for Inhibitors of Polymerase Kappa; purified Pol kappa, fluorescent DNA synthesis assay, 10 min; 400,000 tested, 0.53% active; DNA polymerase kappa (Homo sapiens), Q9UBT6; AID 588579, 2011; Potency, µM (doses to about 107 µM), for inactives: at the highest dose activity, negative = inhibition, most hits filed as inhibitors; note: % is set by controls: 0 for no effect and ±100 for the full control effect
#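 10 nM Pol kappa preincubated 15 min at room temperature with compounds, then reaction started with substrate at 50 nM final. Fluorescence read kinetically at 0 and 10 min; buffer-only wells served as negative control.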
# WRN helicase inh = qHTS for Inhibitors of WRN Helicase. Bifunctional 3'-5' exonuclease/ATP-dependent helicase WRN (Homo sapiens), Q14191. WRN helicase unwinding, fluorescent forked duplex, kinetic. Potency, µM (titrated, usually from 114 µM), inactives show top-dose activity change, negative = inhibition, actives largely listed as inhibitors. 360,000 tested, 0.46% active. AID 651768, 2012; note: % is set by controls: 0 for no effect and ±100 for the full control effect; nearly all actives have a fitted effect of over 55% in size
#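 Screening of the MLSMR collection measured strand separation of a quenched forked DNA duplex (100 nM) by 20 nM WRN with 2 mM ATP, all final. Compounds were preincubated with enzyme 15 min at room temperature.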
# POLH inh = qHTS for Inhibitors of Polymerase Eta; DNA polymerase eta (Homo sapiens), Q9Y253; recombinant Pol eta, fluorescent DNA replication assay; Potency, µM (doses to about 114 µM), for the others: at the top dose activity change, negative = inhibition, actives largely listed as inhibitors; 390,000 tested, 1.2% active; AID 588591, 2011; note: % is set by controls: 0 for no effect and ±100 for the full control effect
# Target sequence (Q9Y253 whole entry, looked up): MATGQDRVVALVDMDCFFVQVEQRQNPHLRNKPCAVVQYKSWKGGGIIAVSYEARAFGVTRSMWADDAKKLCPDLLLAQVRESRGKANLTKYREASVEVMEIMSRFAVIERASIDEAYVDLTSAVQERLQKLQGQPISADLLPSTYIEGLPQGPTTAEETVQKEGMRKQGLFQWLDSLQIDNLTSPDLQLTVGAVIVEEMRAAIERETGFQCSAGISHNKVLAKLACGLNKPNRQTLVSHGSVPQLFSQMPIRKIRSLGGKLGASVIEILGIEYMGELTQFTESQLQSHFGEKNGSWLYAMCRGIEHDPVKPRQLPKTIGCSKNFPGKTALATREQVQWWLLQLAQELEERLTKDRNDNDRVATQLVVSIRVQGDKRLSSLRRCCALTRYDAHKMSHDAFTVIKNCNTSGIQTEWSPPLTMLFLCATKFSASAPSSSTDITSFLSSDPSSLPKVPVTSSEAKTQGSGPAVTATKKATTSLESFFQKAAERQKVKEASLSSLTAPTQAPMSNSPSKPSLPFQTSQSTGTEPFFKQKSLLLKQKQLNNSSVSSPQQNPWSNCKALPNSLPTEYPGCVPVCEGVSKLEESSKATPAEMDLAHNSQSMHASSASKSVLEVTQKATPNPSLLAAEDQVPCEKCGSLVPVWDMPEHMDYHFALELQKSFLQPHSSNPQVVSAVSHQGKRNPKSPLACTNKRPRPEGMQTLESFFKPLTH
#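 Fluorescent replication assay: 50 nM final substrate added after a 15 min room-temperature compound preincubation with 10 nM enzyme. Signal taken at 0 min and again at 10 min.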
# POLI inh = qHTS for Inhibitors of Polymerase Iota; DNA polymerase iota (Homo sapiens), Q9UNA4; Pol iota fluorescent replication assay, 10 min; Potency, µM (top dose mostly 115 µM), inactives show top-dose activity, negative = inhibition, actives largely listed as inhibitors; 390,000 tested, 1% active; AID 588590, 2011
#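 Pol iota at 10 nM preincubated 15 min with compounds at room temperature; reaction started with fluorescent substrate, 50 nM final. Fluorescence read kinetically at 0 and 10 min; buffer-only wells as negative control.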
# POLB inh = qHTS Assay for Inhibitors of DNA Polymerase Beta | P06746 | Pol beta primer extension/strand displacement, fluorescence kinetic | Potency, µM (highest dose often 114 µM), without a hit: at the top dose activity change, negative = inhibition, actives largely listed as inhibitors | 340,000 tested, 1.3% active | AID 485314, 2010; note: % is set by controls: 0 for no effect and ±100 for the full control effect
#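 10 nM enzyme + cpd, 15 min RT; start with substrate 50 nM final; read 0 min and after 10 min RT. Corrected, normalized data; 4-parameter Hill curve fit.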
# An asterisk follows results filed as active; ? = inconclusive; . = not tested or not shown; [ ] = dose if it differs, or a comment. Shown are actives, neighbours in structure and some others; about 2.5% of the full set was active somewhere. Calls come from the whole dose curve; as a rule, active = well fitted curve in the direction sought with a large enough effect; inconclusive = small, poorly fitted or top-dose-only effect, or another doubt; inactive = no such curve, though single readings can be large; an effect the other way counts as inactive or inconclusive. Potency is the fitted concentration of half-maximal effect.
SMILES,L3MBTL1 block,POLK inh,WRN helicase inh,POLH inh,POLI inh,POLB inh
Cc1cc(N2CCOCC2)nc(-c2ccccc2O)n1,6.4%,-5.0%,3.4%,-7.3%,-3.4%,1.0%
Cc1ccc(Nc2nnc(SC/C(O)=C(\C#N)c3nc4ccccc4[nH]3)s2)c(C)c1,-4.6%,-30.4%,-26.0%,31.6µM*,?,-13.4%
COc1ccc(NC(=O)/C(Cl)=C(/Cl)S(=O)(=O)Cc2ccc(C)cc2)cn1,.,-6.2%,50.1µM*,14.1µM*,?,-0.9%
CCOC(=O)C1=C(O)/C(=C/c2ccc(CNC(=O)C(=O)Nc3ccc(C)cc3)o2)N=C1C,.,-19.6%,?,?,-13.6%,?
CCOC(=O)c1c(C)oc(=O)c(CC)c1O,.,.,-6.6%,-9.5%,.,.
O=S(=O)(Nc1nc(-c2sccc2Cl)cs1)c1cc(Cl)ccc1Cl,-1.6%,-18.6%,?,?,?,31.6µM*
CC1=Nc2ccccc2/C1=C/c1c(N)n2c(S(=O)(=O)CC(C)C)nsc2nc1=O,.,-31.2%,?,39.8µM*,19.4%,?
N#CC1=C(N)OC2=C(CC/C2=C\c2ccc(F)cc2)C1c1ccc(F)cc1 (stereo not drawn),9.7%,.,.,.,.,-12.4%
CN(C)S(=O)(=O)N(CC(=O)NCCSc1ccccc1)c1ccccc1,.,-9.5%,.,-11.6%,9.9%,-14.0%
COc1ccc(S(=O)(=O)Nc2ccccc2)cc1,.,-3.7%,-34.3%,0.0%,70.1%,.
COc1ccc2nc(SC)c(C#N)cc2c1,?,14.7%,1.8%,-0.7%,89.1µM*,29.3%
CC(=O)N1CCc2ccc([N+](=O)[O-])cc21,.,-3.1%,10.7%,-11.7%,52.9%,.
COc1cc2c(cc1NC(=O)c1cc(-c3ccncc3)nc3ccccc13)oc1ccccc12,-4.4%,-5.7%,-8.2%,-6.6%,13.4%,16.6%
NC(=S)NN=C1c2cc(Cl)ccc2-c2c1cc(Cl)cc2[N+](=O)[O-],.,1.3%,1.2%,2.2%,19.3%,.
CC(C)(C)NC(=O)CCSc1nnc(-c2ccco2)o1,-26.6%,-8.4%,-3.2%,-20.2%,0.9%,-1.5%
CCOC(=O)C1=C(C)NC(=O)NC1c1ccco1 (stereo not drawn),?,?,-34.6%,79.4µM*,44.7µM*,35.5µM*
O=C(O)CCc1ccc(-c2ccc(Br)cc2)o1,-2.3%,?,?,-3.1%,39.8µM*,28.3%
COc1cccc2cc(C(=O)C3=C(O)C(=O)N(Cc4ccco4)C3c3cccnc3)oc12 (stereo not drawn),.,-12.1%,-9.7%[57.1 µM],3.55µM*,4.0%,-1.4%
COc1ccccc1-c1c(-c2ccc(OCC(=O)NN)cc2O)n[nH]c1C(F)(F)F,0.5%,-3.4%,4.2%,-18.1%,9.7%,21.6%
CC(=O)[C@]1(O)Cc2c(O)c3c(c(O)c2[C@@H](O[C@H]2C[C@H](N)[C@H](O)[C@H](C)O2)C1)C(=O)c1ccccc1C3=O,.,26.7µM*,31.6µM*,14.1µM*,7.94µM*,14.1µM*
Cc1ccc2oc(-c3cc(NC(=O)c4ncn[nH]4)ccc3O)nc2c1,.,-7.7%,-10.3%[11.6 µM],44.7µM*,34.5%,?
CC(=O)Nc1ccc(NC(=O)c2cccc(-c3cc4ccccc4oc3=O)c2)cc1,-29.2%,-13.8%,10.3%,-13.5%,149.5%,15.8%
CC(C)(Oc1ccc(-c2ccco2)cc1)C(=O)O,.,.,.,.,.,39.8µM*
Cc1ccc(S(=O)(=O)N2CCCCC2)cc1NC(=O)Cn1ncc(Cl)c(Cl)c1=O,-4.1%,3.7%,-16.7%,56.2µM*,?,.
CC1=C(C(=O)OC(C)C)C(c2ccc(F)cc2)NC(=O)N1 (stereo not drawn),4.2%,-3.9%,-2.9%,-11.0%,16.6%,10.7%
SMILES,L3MBTL1 block,POLK inh,WRN helicase inh,POLH inh,POLI inh,POLB inh
O=C(CN1CCN(c2ccccc2F)CC1)NC(=O)NCc1ccco1,.,?,-5.6%,-10.8%,?,31.6µM*
O=c1cc(-c2cccc(O)c2)oc2c(O)c(O)ccc12,.,2.82µM*,.,.,.,.
Clc1ccc(OCc2nc(-c3ccc(-n4cccc4)cc3)no2)cc1,.,-22.2%,.,-8.9%,89.1µM*,0.1%
COc1ccc(C)cc1NC(=O)CSc1nc2scc(C)c2c(=O)[nH]1,.,-2.5%,6.6%,-1.2%,?,5.3%
COc1ccc(S(=O)(=O)N2CCN(C(=O)C3CC3)CC2)cc1Br,36.2%,12.8%,3.8%,-13.1%,21.4%,.
Oc1ccc(Nc2nc(NCC3CCCO3)c3ccccc3n2)cc1 (stereo not drawn),-10.7%,-26.0%,35.5µM*,-13.3%,-2.7%,?
O=C(O)c1ccc2c(c1)C(=O)N(N1C(=O)c3ccccc3C1=O)C2=O,2.8%,-11.7%,-21.8%,-3.9%,18.4%,25.1µM*
COc1ccc(C(=O)NCCn2cc(SCc3cc(C)ccc3C)c3ccccc32)cc1,.,-9.4%,.,-4.7%,89.1µM*,2.5%
CCc1cc2c(=O)c(-c3nc4ccccc4n3C)coc2c(CN2CCCCC2C)c1O (stereo not drawn),.,-97.3%,?,?,31.6µM*,28.2µM*
COc1ccc(C(=O)NC(C(=O)OCC(=O)Nc2sccc2C(N)=O)C(C)C)cc1 (stereo not drawn),-7.0%,-30.4%,1.1%[11.6 µM],89.1µM*,?,.
COc1ccccc1OCCCC(=O)Nc1nnc(C2CCCO2)s1 (stereo not drawn),.,-20.0%,-26.6%,-15.1%,23.2%,19.5%
O=C(c1ccccc1Nc1ccc(SC(F)F)cc1)N1CCCCC1,-2.5%,-19.9%,2.4%,-8.3%,1.2%,0.8%
Cc1ccc(-n2c(O)c(C=Nc3ccccc3-c3n[nH]c(=S)[nH]c3=O)c3ccccc3c2=O)c(C)c1,-10.5%,?,0.4%,?,44.7µM*,89.1µM*
CCc1c(C)nc2cc(-c3cccc(Br)c3)[nH]n2c1=O,1.2%,3.9%,-26.6%,-28.0%,5.5%,25.1µM*
O=[N+]([O-])c1c(NCc2ccco2)ccc2nonc12,-8.1%,1.3%,4.1%,-19.2%,63.1%,3.16µM*
Cc1cc(-c2ccccc2)nc(Nc2nc3c(C)cccc3c(=O)[nH]2)n1,.,-2.6%,-3.8%,44.7µM*,16.8%,.
CSCCC(NS(=O)(=O)c1ccc(Cl)cc1)C(=O)O (stereo not drawn),30.3%,-1.1%,-1.9%,-12.6%,26.6%,-8.6%
CONC(=O)c1ccc(-c2cccc3nccn23)cc1,.,.,-0.5%,.,.,.

# Screening data from PubChem BioAssay.
